Measured values from PubChem BioAssay (NCI).
The panel holds about 83,000 compounds, 20% with a hit somewhere; the sample as a whole holds those more often.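 Treatment: one concentration, 48 hours, 96-well format. Scoring: percent growth, with anything below 10 considered active.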 Calls of active or inactive are those of the source.

Legend:
Test in all cases: NCI-60 one-dose screen, 48 h (100 = growth as untreated, 0 = no growth, -100 = all killed)
Conditions in all cases: 10 µM unless noted
[1] = system: HCT-15 colon
[2] = system: HT29 colon
[3] = system: SNB-75 CNS
[4] = system: SNB-19 CNS
[5] = system: U251 CNS
[6] = system: PC-3 prostate
[7] = system: SK-MEL-5 melanoma
[8] = system: LOX IMVI melanoma
[9] = system: SK-MEL-28 melanoma
[10] = system: UACC-62 melanoma

Measured: growth

COc1ccc(CN(c2ccc(C)cc2)C2OC(=O)c3ccccc32)cc1OC (stereo not drawn)
inactive: [1] 96.3% | [2] 97.9% | [3] 90.3% | [4] 96.5% | [5] 86.3% | [6] 90.6% | [7] 94.7% | [8] 93.2% | [9] 108%

NC(=S)N/N=C/c1cc(-c2cccc(N)c2)ccn1
inactive: [1] 23.8% | [2] 34.8% | [3] 35.1% | [4] 42.9% | [5] 16.1% | [8] 15.6% | [9] 52.1%
active: [7] 8.97% | [10] -2.21%

COc1cc(C2C(C(=O)c3cccs3)=C(O)C(=O)N2CCN2CCOCC2)cc(OC)c1OC (stereo not drawn)
inactive: [1] 102% | [2] 103% | [3] 91.6% | [4] 103% | [5] 94.7% | [6] 95.4% | [7] 96.1% | [10] 106% | [9] 104%

Cc1[nH]n(-c2ccccc2)c2nc3nncc3c(-c3ccc(Cl)cc3)c12
inactive: [1] 94.1% | [2] 79.7% | [3] 104% | [4] 100% | [5] 99.2% | [6] 73.1% | [7] 104% | [8] 89% | [9] 104%

COc1ccc(/C=N\NC(=O)c2ccncc2)cc1O
inactive: [1] 107% | [2] 112% | [3] 74.8% | [4] 95.1% | [6] 106% | [7] 92.5% | [10] 99.8% | [8] 97.2% | [9] 104%

O=c1ccc2cc3ccccc3cc2[nH]1
inactive: [1] 109% | [2] 101% | [3] 82.2% | [4] 104% | [6] 105% | [7] 80.8% | [10] 66.4% | [8] 102% | [9] 124%

COc1cc(OC)c(/C=C/c2cc[n+](C)c3ccccc23)c(OC)c1
inactive: [1] 90.9% | [4] 26.4% | [6] 16.5% | [10] 12.7% | [9] 24.8%
active: [2] 0.813% | [3] -13.8% | [7] -47.2% | [8] -74.2%

CCOc1ccc(Nc2nc(-c3c(C)nc4ncccn34)cs2)cc1
inactive: [1] 15.4% | [3] 22.9% | [4] 33.4% | [8] 23.1% | [9] 39%
active: [2] 4.76% | [5] 4.82% | [7] -11.6%

Cc1ccc(C2CC3c4ccccc4C2C2CCCCN32)cc1 (stereo not drawn)
inactive: [1] 99.8% | [2] 90.4% | [3] 69.9% | [4] 87.4% | [6] 80% | [7] 76.4% | [10] 99.3% | [8] 84.4% | [9] 96.4%

COc1cc2cc(COc3nccc(-c4ccc(Cl)cc4)n3)c(=O)[nH]c2cc1OC
active: [2] -7.34%
inactive: [1] 63.6% | [3] 91.6% | [4] 77.1% | [6] 71.4% | [7] 77.2% | [10] 92.3% | [8] 54.7% | [9] 40.3%

COc1ccccc1-c1ccc2c(N)c(C(=O)c3ccc4c(c3)OCO4)sc2n1
inactive: [1] 38.8% | [2] 47% | [3] 85.1% | [4] 82.1% | [5] 63.7% | [7] 56.6% | [10] 42% | [8] 58% | [9] 71.3%

O=C1C(Cl)=C(Cl)C(=O)c2c1nc1n2CCCC1
inactive: [1] 103% | [2] 99.7% | [3] 126% | [4] 96.4% | [6] 88.5% | [7] 98.8% | [10] 93.7% | [8] 85.8% | [9] 113%

CCCCCCCCCCCCCCCC[N+]1(CC)CCCC1
inactive: [1] 22.8%
active: [2] -65.7% | [3] -37% | [4] -53.9% | [6] -77.6% | [7] -83.6% | [10] -78.3% | [8] -64.1% | [9] -38.6%

CC(=O)Oc1ccc(Nc2c3ccccc3nc3ccccc23)cc1
inactive: [4] 16.1% | [9] 25.8%
active: [1] 1.67% | [2] -38.4% | [3] 2.16% | [6] 7.48% | [7] -73.2% | [10] -45.3% | [8] -34.8%

COc1cc2nc3cc([N+](=O)[O-])ccc3c(NCCCNCC(C)(C)O)c2cc1OC
active: [2] -52.4% | [3] -96% | [4] -26.1% | [6] -61.8% | [7] -94.5% | [10] -76.1% | [8] -58.4% | [9] -64%
inactive: [1] 21.9%

C=C1CC[C@@H]2[C@](C)(COC(C)=O)[C@H](OC(C)=O)CC[C@@]2(C)[C@@H]1CC(Nc1ccc(S(=O)(=O)Nc2nc(C)cc(C)n2)cc1)C1=CCOC1=O (stereo partly drawn)
inactive: [1] 49.2% | [2] 46.2% | [3] 44.6% | [4] 100% | [6] 65.2% | [7] 74.2% | [10] 32.9% | [9] 83.5%
active: [8] -60.6%

Cc1cc(Nc2nc(-c3cccnc3)nc3ccccc23)n[nH]1
inactive: [1] 29.7% | [2] 23.4% | [4] 77.6% | [6] 58.7% | [7] 73.8% | [10] 49.3% | [8] 20.1% | [9] 50.5%
active: [3] -32.9%

CC(=O)Oc1cc2cnc3c4cc(OC(C)=O)c(OC(C)=O)cc4ccc3c2cc1OC(C)=O
active: [3] -5.27% | [10] -22%
inactive: [1] 25.1% | [2] 17.4% | [4] 33.9% | [6] 21.6% | [7] 13.1% | [8] 10.6% | [9] 42.7%

CCOC(=O)CC(C)=N
inactive: [1] 105% | [2] 103% | [3] 84% | [4] 99.7% | [6] 104% | [7] 100% | [10] 102% | [8] 118% | [9] 101%

CC#Cc1nc2ccccc2c(=O)[nH]1
active: [1] 3.71% | [3] -2.64% | [7] -10% | [8] -60.1%
inactive: [2] 51.2% | [4] 123% | [6] 61.4% | [10] 50.1% | [9] 54.3%

Cl/C(=N\Nc1ccccc1)c1ccccc1
inactive: [1] 93.4% | [2] 103% | [3] 67.4% | [4] 100% | [6] 78% | [7] 93.8% | [10] 78.2% | [8] 97% | [9] 101%

COc1cnc2c(c1)C(=O)c1c-2n(CCCBr)c(=O)c2cc([N+](=O)[O-])ccc12
inactive: [1] 20.7% | [3] 13.5% | [4] 22.3% | [9] 16.3%
active: [2] 0.984% | [6] 4.1% | [7] -82.6% | [10] -62.3% | [8] -54.2%

c1ccc(-c2nc(N3CCOCC3)c3c4c(sc3n2)CCCCC4)nc1
inactive: [1] 59.5% | [2] 54.5% | [3] 45.9% | [4] 62.5% | [6] 41.7% | [7] 23.4% | [10] 56.1% | [8] 83.2% | [9] 61.8%

C[C@@H]1CC[C@@H]2[C@@H]1[C@H](OC(=O)/C=C/c1ccccc1)[C@]1(C3CCCCC3)C[C@@H](OC(=O)CO)[C@@]2(C)O1
inactive: [1] 66.2% | [2] 38.4% | [3] 88.4% | [4] 88.2% | [6] 22.8% | [7] 85.9% | [10] 73.3% | [8] 76% | [9] 83.8%

c1c2c(cc3c1OCO3)Cc1cc3c(cc1Cc1cc4c(cc1C2)OCO4)OCO3
inactive: [1] 103% | [2] 108% | [3] 73% | [4] 106% | [6] 99.8% | [7] 108% | [10] 108% | [8] 95.8% | [9] 103%

COc1ccc(-c2c3c(nc4n[nH]c(-c5ccc(Cl)cc5)c24)-c2ccccc2C(=O)C3=O)cc1
active: [2] -11.8% | [6] 7.97% | [7] 5.41% | [10] -33.7% | [8] -50.9%
inactive: [1] 21.6% | [3] 54.3% | [4] 44.3% | [9] 30.4%

CC(C)(C)c1nn(-c2ccccc2)c2c1CC1(CN2Cc2ccc3c(c2)OCO3)C(=O)c2ccccc2C1=O
inactive: [1] 105% | [2] 103% | [3] 120% | [4] 111% | [5] 105% | [10] 92.3% | [8] 103% | [9] 116%

Cc1ccc(Nc2c(C(N)=O)cnc3ccc(-c4csc(N)n4)cc23)cc1
inactive: [1] 98.7% | [2] 103% | [3] 96.9% | [4] 102% | [6] 97.6% | [7] 96.7% | [10] 102% | [8] 96.2% | [9] 101%

COc1cccc(-n2cc(-c3nc(Nc4cc(C)[nH]n4)c4ccccc4n3)nn2)c1
active: [3] -10.2% | [7] -42%
inactive: [1] 29.7% | [2] 65.5% | [4] 73.1% | [6] 55.3% | [10] 50.8% | [8] 66.5% | [9] 64%

Nc1nc(-c2ccc(F)cc2)cc(-c2cnn(-c3ccccc3)n2)n1
inactive: [1] 95.4% | [2] 93.5% | [3] 100% | [4] 104% | [6] 114% | [7] 104% | [10] 91.1% | [8] 97.2% | [9] 107%
